# Vaccinia Venus – vaccinia inhibition (Venus reporter) | Potency, µM (highest dose often 36.5 µM), for the others: top-dose activity change, negative = inhibition, actives largely listed as inhibitors | 0.46% of 330,000 active | Vaccinia virus Venus reporter expression, fluorescence | AID 720580; calls by dose curve; tested in A549 cells; further: potency means the concentration at half of the fitted maximal effect; nearly all actives have a fitted effect of over 30% in size
# VACV mCherry inh – inhibitors of vaccinia virus infection (mCherry reporter signal) | Vaccinia virus mCherry reporter infection, fluorescence | Potency, µM (series often up to 36.5 µM), for the others: at the top dose activity change, negative = inhibition, hits mostly inhibitors | 0.63% of 310,000 active; calls by dose curve; tested in A549 cells; further: potency means the concentration at half of the fitted maximal effect; nearly all actives have a fitted effect of over 35% in size
# HCV inh – inhibitors of hepatitis C virus infection. Huh7.5.1 HCVcc-Cre infection, luciferase reporter, 44 h. Potency, µM (titrated, usually from 41.8 µM), for the others: at the highest dose activity change, negative = inhibition, usual class: inhibitors. 3.4% of 340,000 active; active means well fitted inhibition curve with a large enough effect; inconclusive means small, poorly fitted or top-dose-only effect, or another doubt; inactive means no such curve, though single readings can be large or run the other way; further: potency means the concentration at half of the fitted maximal effect
#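 Seed cells (1,000/well) for 4 h; treat with compound and infect with HCVcc-Cre, moi about 0.5. Incubate 44 h, then detect luciferase activity.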
# FMDV antiviral – foot and mouth disease virus antiviral activity; 1.2% of 410,000 active; FMDV antiviral cell-based qHTS; Potency, µM (titrated, usually from 57.9 µM), without a hit: at the top dose activity change, negative = inhibition, actives largely listed as inhibitors; calls by dose curve; tested in HEK293T cells; further: read-out not given here; potency means the concentration at half of the fitted maximal effect; nearly all actives have a fitted effect of over 45% in size
# HCMV antiviral – blocks human cytomegalovirus replication; HFF cells, HCMV-luciferase reporter, 72 h; stronger effect = lower value; activity change, negative = inhibition, % at 57.5 µM; 4.5% of 410,000 active; AID 1259415; in the data active means activity change below about -60%; inconclusive means no clear call, values can overlap the other calls; inactive means above about -39%
#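 Two compound doses tested in HFFs infected with HCMV-luciferase, MOI 1 PFU/cell, 72 h at 37C. Lysate luminescence read with OneGlo; data normalized against buffer-only and 10uM Salinomycin inhibitor controls.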
# * marks the source's active call; other numbers are inactive results; i = inactive; ? = inconclusive; . = no result shown; ! = not active in a repeat; [ ] = another dose, or the depositor's remark. The list is not random: actives were taken first. Their share in the collection is about 7.3%. On the % scale 0 is the no-effect control and ±100 the full control effect.
SMILES,Vaccinia Venus,VACV mCherry inh,HCV inh,FMDV antiviral,HCMV antiviral
CC(=O)NCCNc1ncncc1-c1ccccc1CN(C)C,.,.,.,-9.1%,.
Cc1cccc(OCCNc2cc(N3CCN(C)CC3)ccc2[N+](=O)[O-])c1,-1.0%,i,?,15.9%,2.0
COc1ccc2c(c1)C(C(Nc1ccc(C)cc1)c1ccc(Cl)cc1)C(=O)N2C (centres undefined),.,.,.,.,39.3
CC[C@]12c3[nH]c4cc(-c5ccco5)ccc4c3CCN1C(=O)[C@@H](CC(=O)NCC13CC4CC(CC(C4)C1)C3)C[C@@H]2C(=O)N1CCN(C(=O)c2ccco2)CC1,?,7.08µM*,?,?,-31.7
CCCn1nnc2c(=O)oc3ccccc3c21,-5.1%,i,17.9%,-14.3%,-5.3
Fc1ccc(COc2ccccc2CNCc2ccncc2)cc1,-11.2%,-9.7%,?,-17.9%,?
CCn1ccc2cc(S(=O)(=O)N3CCC(C(=O)NCc4ccc(OC)cc4)CC3)ccc21,-13.0%,-19.1%,.,-2.8%,16.5
O=C(O)c1ccccc1C(=O)N1CCc2c([nH]c3ccccc23)C1C(F)(F)F (centres undefined),12.4%,-3.2%,0.8%,5.3%,4.0
O=S(=O)(Cc1ccccc1)C(CCCc1ccccc1)S(=O)(=O)Cc1ccccc1,-13.7%,-20.9%,-21.2%,-3.5%,-14.1
COc1ccc(S(=O)(=O)Nc2cc3c4c(c2)CC(=O)N4CCC3)cc1OC,-22.3%,i,.,34.1%,?
CCNC(=S)N=Nc1c(O)n(Cc2ccc(Cl)cc2)c2ccccc12,-13.5%,-16.2%,?,-6.1%,16.9
O=S(=O)(c1ccc(Cl)cc1)N1CCC(O)(CN2CCN(Cc3ccccc3)CC2)CC1,?,?,12.6µM*,0.0%,-35.4
C=CCn1c(C)cc(C(=O)CN2C(=O)c3ccccc3S2(=O)=O)c1C,-22.0%,i,19.2%,39.8µM*,.
Cc1ccc(C)c(N2CCN(C(=O)C3CCN(c4nnc(N5CCCC5=O)s4)CC3)CC2)c1,-19.5%,.,?,25.1µM*,-30.5
Cc1ccccc1N1C(=O)NC(=O)/C(=C/c2ccc(N3CCOCC3)o2)C1=O,10.3%,-19.1%,0.6%,-6.3%,25.8
Cc1ccc(Sc2ncnc3onc(C)c23)cc1,-13.7%,-11.6%,-16.4%,17.8µM*,64.3
COc1cccc(Cn2c(=O)c(-c3cccs3)nc3cnc(N4CCNCC4)nc32)c1,.,.,.,12.6%,.
COCCn1c(=N)c(C(=O)NCCc2ccc(OC)cc2)cc2c(=O)n3cccc(C)c3nc21,2.0%,.,12.7%,?,28.7
O=C(c1ccoc1)N1CCN(c2cc(-c3ccco3)nc3cc(-c4ccccc4)nn23)CC1,?,?,.,?,-73.0*
COc1ccc(Cn2ccc3nc(C)c(C(=O)N4CCN(c5cc(C)ccc5C)CC4)cc3c2=O)cc1,-26.8%,?,.,?,-17.8
COc1ccccc1C(=O)NC1CC(C)(C)NC(C)(C)C1,-8.0%,-12.8%,-4.1%,6.3%,-1.8
C=CCn1cccc(C(=O)Nc2ccc(C)c(C)c2)c1=O,2.2%,0.8%,-7.6%,-12.5%,.
COCc1cc(C)nc2sc(C(=O)Nc3ccc(OC(F)(F)F)cc3)c(N)c12,-9.7%,-1.9%,.,-5.6%,-5.7
C=CCNc1nc2c(c(=O)n(C)c(=O)n2C)n1Cc1ccc(F)cc1,-26.7%,-11.3%,6.31µM*,?,-78.9*
COc1cccc(/C=N/NC(=O)c2nc(-c3ccccc3)cc(-c3ccccc3)n2)c1O,-17.4%,-21.2%,16.7%,0.0%,-97.2*
SMILES,Vaccinia Venus,VACV mCherry inh,HCV inh,FMDV antiviral,HCMV antiviral
COCC(=O)Nc1c(C(=O)Nc2ccc3c(c2)OCCO3)oc2ccccc12,-8.9%,-9.9%,?,0.0%,55.6
O=C(O)c1ccc(C(=O)C(=O)c2ccccc2)cc1,0.4%,i,-2.5%,15.4%,0.0
FC(F)(F)c1cccc(CN2CCC(c3cc(-c4cccs4)n[nH]3)CC2)c1,?,?,?,-12.7%,-78.7*
COc1ccc(N(Cc2ccccc2)C(=O)c2nc(S(C)(=O)=O)ncc2Cl)cc1,?,?,.,17.8µM*,-101.3*
NS(=O)(=O)c1ccc(N/N=C/c2ccc(O)cc2O)c([N+](=O)[O-])c1,-25.4%,?,-28.1%,0.7%,-78.3*
COC(=O)c1ccc(OCC2c3cc(OC)c(OC)cc3CCN2C(=O)c2ccc(F)cc2)cc1 (centres undefined),2.5%,-8.6%,.,?,17.3
CN(C)CCNC(=O)c1cccc(-c2cnc3c(NC=O)cc(-c4ccc(C(=O)N5CCOCC5)cc4)cn23)c1,3.8%,53.3%,.,-14.1%,-64.4*
CCCCc1ccc(NC(=O)CSC2=NN3CCCC(=O)N=C3S2)cc1,-3.9%,13.4%,11.2µM*,-28.5%,-38.7
COc1cccc(/C=N/Nc2ccc(S(=O)(=O)O)cc2)c1O,.,.,2.2%,12.6%,35.1
Cc1oc(-c2ccc(Cl)cc2)nc1CN1CCC(C(=O)NCCCN2CCN(c3cccc(Cl)c3)CC2)CC1,14.1µM*,?,.,25.1µM*,?
O=C(OCC1CCC=CO1)C1CCC=CO1 (centres undefined),-16.7%,i,20.9%,-10.0%,-3.4
Cc1ccccc1CN1CCc2nnc(C(C)NC(=O)c3cc(F)ccc3F)n2CC1 (centres undefined),-0.2%,i,.,-7.8%,.
O=C(NNc1nc(=O)c2cccnc2s1)c1ccccc1O,-2.3%,-7.2%,3.16µM*,46.0%,14.5
Cc1cccc(C(=O)Nc2ccc(C(=O)/C=C/c3cccnc3)cc2)c1,-17.6%,i,?,-22.1%,18.2
COc1cccc(CSc2nc3ccccc3cc2C=O)c1,?,.,1.5%,0.0%,-99.9*
Cc1ccc(NC2=C/C(=N/S(=O)(=O)c3cccs3)c3ccccc3C2=O)cc1,?,-15.2%,?,7.94µM*,-102.0*
COc1ccc(CCNC2CC(=O)N(CCc3ccccc3)C2=O)cc1OC (centres undefined),-15.1%,-18.6%,4.8%,-18.8%,9.0
CCC(C)NCC(=O)Nc1ccc(-c2nc3cc(NC(=O)CNC(C)CC)ccc3o2)cc1 (centres undefined),-15.1%,.,12.7%,-7.4%,-84.2*
COc1cccc(CNC(=O)N2CCc3c(sc4c3CCCC4)C2c2ccc(F)cc2)c1 (centres undefined),-28.3%,?,.,-9.6%,-26.2
COc1ccc([N+](=O)[O-])c(S(=O)(=O)c2ccccc2)n1,11.2µM*,11.2µM*,?,31.6µM*,-97.2*
Oc1ccccc1-n1c(-c2ccccc2)ccc1-c1ccccc1,?,?,?,?,-76.4*
COc1ccc(CNC(=O)c2cc3cccc4c3n2CC(C)S4)cc1OC (centres undefined),-6.0%,-13.9%,.,-8.7%,0.0
CC[C@]12C(=O)N(C)C[C@H]([C@@H]3C(=O)N(C)C(=O)[C@@H]31)N2C(=O)c1ccccc1,-19.8%,i,10.6%,3.9%,-38.2
